This is an account of results in PubChem BioAssay (NCI).

Each structure is given as a SMILES string. About 83,000 compounds went through this panel and 20% of them were active in at least one assay; those are over-represented in the sample as a whole.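 A percent growth of 40 corresponds to 60% growth inhibition; 0 means no net growth; -100 means all cells died. Active threshold: below 10.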 A number with no mark means an inactive call. Activity calls are given as the source filed them.

The test concerns CCRF-CEM leukemia. Kind of test: NCI-60 one-dose screen, 48 h (100 = growth as untreated, 0 = no growth, -100 = all killed). The following applies: 10 µM unless noted. The protocol: Growth inhibition of the CCRF-CEM human tumor cell line is measured as a screen for anti-cancer activity. Cells are grown in 96 well plates and exposed to the test compound for 48 hours. Compounds are tested at a single concentration, which is 10^-5 M for most compounds. The reported endpoint is percent growth (GI% or GIPRCNT), where numbers from 0 - 100% represent growth inhibition, and numbers from -100% - 0 represent cell death. For example, a value of 40 represents 60% growth inhibition. A value of 0 means no net growth occurred over the course of the experiment. A value of -40 indicates 40% of cells at the beginning of the experiment died by the end of the experiment. A value of -100 means all cells are dead at the end of the experiment.
NCI-60 Human Tumor Cell Lines Screen was performed using the standard one-dose NCI protocol, which is described in more detail at https://dtp.cancer.gov/discovery_development/nci-60/default.htm.
Compounds with GIPRCNT values below 10 were considered active. Activity score was based on GIPRCNT using the following formula: […]
Score is 0 for GIPRCNT values of 100 or above, 50 for GIPRCNT values of 0, and 100 for GIPRCNT values of -100.
Turning to `CCCCc1nc2c(N)nc3ccccc3c2n1Cc1ccc(OC)cc1`, the growth was 60.2%.
As for `Cn1cc(C2=C(c3coc4cc(Br)ccc34)C(=O)NC2=O)c2ccccc21`, the figure is 62.5%.
With `COC(=O)N1CCN(CCNCc2ccc(NC(=O)c3ccc(C)c(C#Cc4cnc5cccnn45)c3)cc2C(F)(F)F)CC1` the figure was 10.8%.
As to `COc1ccc(C(C)=C(c2ccc(OCCN3CCCCCC3)cc2)c2ccc(OCCN3CCCCCC3)cc2)cc1`, the growth was 0.672% (active).
Regarding `CCCCCC[n+]1ccc(SCC(=O)n2ccc3ccccc32)c2ccccc21`, the growth was 77.3%.
On to `COc1ccccc1N1CCN(C2=C(Cl)C(=O)c3ncccc3C2=O)CC1`, for which the growth is 11.5%.
As for `CCOC(=O)c1c(NC(=O)c2ccc(C(F)(F)F)cc2)sc2c(CN3CCN(C)CC3)c(O)ccc12`, the figure is -24.6% (active); as for `C#CCOc1ccc(-c2csc(NC(=O)C=C)n2)cc1NS(=O)(=O)c1cccc2c(N(C)C)cccc12`, 3.87% (active); as for `CC[C@]12C=CCN3CC[C@@]4(c5ccc(OC)cc5N(C)[C@H]4[C@@](O)(C(=O)OC)[C@@H]1OC(=O)CCN1CCc4ccccc4C1)[C@@H]32`, 82.6%.
With `N#C/C(=C\c1ccc(-c2ccc(Cl)cc2)o1)C(=O)Nc1ncc(Cc2ccc(Br)cc2)s1` the figure was 34.8%.
`C=C(C)[C@@H]1CC[C@]2(C(=O)NC3CCCCC3)CC[C@]3(C)[C@H](CC[C@@H]4[C@@]5(C)CC[C@H](N)C(C)(C)[C@@H]5CC[C@]43C)[C@@H]12`: the growth was 79.4%.
With `C/C(=C(\c1ccc(O)cc1)c1ccc(OCCN2CCCCCC2)cc1)c1ccc(Cl)cc1` the figure was 3.56% (active); with `Cc1ccc(S(=O)(=O)c2nc(-c3ccc(F)cc3)oc2S(C)(=O)=O)cc1`, -14.8% (active); with `O=C1[C@@H]2Cc3c([nH]c4ccccc34)[C@H](c3ccc(Cl)cc3)N2C(=O)CN1C1CCN(Cc2ccccc2)CC1`, 36.7%.
In the case of `CN1CCN(c2ccc(Nc3nc(NCCNC(=O)c4ccccc4)c4sccc4n3)cc2)CC1`, the growth is 27.9%.
As for `COc1cc(C(C)=C(c2ccc(OCCN(C)C)cc2)c2ccc(OCCN(C)C)cc2)ccc1F`, the figure is 111%.
As for `CC[C@H](CC[C@@H](C)[C@H]1CC[C@H]2[C@@H]3CC(=O)C4=CC(=O)/C(=C/c5ccc([N+](=O)[O-])cc5)C[C@]4(C)[C@H]3CC[C@]12C)C(C)C`, the figure is 56.1%.
With `O=C1C(SCc2ccccc2)=C(Cl)CN1c1ccc(Cl)cc1`, the growth is 70.8%.
`O=c1c2cc(-c3ccc(F)cc3F)ccc2n(O)c(=O)n1-c1cccc(C(F)(F)F)c1`: the growth is 15.2%.
As for `O=C1Nc2ccccc2/C1=C/c1ccc(OCC(=O)c2ccccc2)cc1`, the figure is 98.1%; as for `O=C(CCCCCCNC(=O)C(O)(O)C(F)(F)F)Nc1nc2ccccc2s1`, 22.6%; as for `O=C(O)CC1CCN(c2ccc3nnc(Cl)n3n2)CC1`, 111%.
With `O=C(CCCCCCNC(=O)C(O)(O)C(F)(F)F)Nc1ccc(Cl)cc1` the figure was 22.4%; with `Cc1ccc(C)c(NC2=C(Cl)C(=O)c3nc(C)ccc3C2=O)c1`, 0.186% (active); with `CC1=Cc2ccccc2OC12C=Cc1ccccc1O2` (stereo not given), 105%.
Regarding `CC(Nc1ncnc2ccc(-c3cnc4cnccn34)cc12)c1ccccc1` (stereo not given), the growth is 61.1%.
With `CC(C)NC(=O)c1cc(-c2ccc(NC(=O)Nc3ccc(F)cc3)cc2)nc2cccnc12` the figure was 112%; with `CCC1=Cc2c(OC)cccc2OC12C=Cc1c(OC)cccc1O2` (stereo not given), 16.2%.
With `CN1CCC[C@]2(C)[C@H]3CC[C@@H]4[C@@H]5[C@H]6OC[C@@]5(CCC6(C)C)CC[C@@]4(C)[C@]3(C)CC[C@H]2C1(C)C` the figure was 66.4%.
Turning to `CC(=O)OCCCCN1C=C/C(=C\C(=O)n2ccc3ccccc32)c2ccccc21`, the growth is 102%.
With `N/C(=N\C(N)=N\c1nc2ccccc2s1)c1ccc(Cl)cc1`, the growth is 57.9%.
With `CNCCN(C)c1ccc(Nc2cc(NC3CC3)n3ncc(C#N)c3n2)cc1NC(C)=O` the figure was 13.2%; with `O=[N+]([O-])c1ccc(NC(=S)NNC(=S)Nc2ccc(F)cc2)cc1`, 103%.
Take `COC(=O)c1cccc(NC2=C(Cl)C(=O)C(C)=C(C)C2=O)c1`: the growth is 6.54% (active).
As for `CC(=O)OC[C@@]12Oc3c(cccc3-c3ccc(O)c4c3O[C@]3(COC(C)=O)C(=C4O)C(=O)C[C@H](C)[C@@H]3OC(C)=O)C(O)=C1C(=O)C[C@H](C)[C@@H]2OC(C)=O`, the figure is 14.3%; as for `CC1=C(C)C(=O)C(Nc2cccc(C(=O)OC(C)(C)C)c2)=CC1=O`, 78.8%; as for `COc1ccc2c(c1)c(/C=N/Nc1ccnc3cc(Cl)ccc13)cn2C`, -29.2% (active).
With `CNC(=O)c1cc(N2CCc3cc(NC(=O)Nc4ccc(N5CCOCC5)c(C(F)(F)F)c4)ccc32)ccn1`, the growth was 25.1%.
For the compound `O=C1[C@H]2Cc3c([nH]c4ccccc34)[C@H](c3ccc(Cl)cc3)N2C(=O)CN1C1CCN(CC2CCCCC2)CC1`, the growth was 39.3%.
As for `CCc1cc(OC(=O)N2CCN(CCC(C)(COC(C)(C)C)COC(C)(C)C)CC2)ccc1Nc1cc(-c2ccc(-n3cccn3)cc2)[nH]n1`, the figure is 56.7%.
